ULK1 inh – ULK1 kinase inhibitors, primary screen, biochemical, AlphaScreen | inhibition, % at 5.96 µM | 30,000 compounds, 1.9% hits | AlphaScreen Atg13 phosphorylation by ULK1, luminescence; in the data active = inhibition above about 43%
ASK1 inh – ASK1 kinase inhibitors, primary screen, biochemical, AlphaScreen. inhibition, % at 7.44 µM. 22,000 compounds, 0.99% hits. AID 1159602, 2016. AlphaScreen MKK6 phosphorylation by ASK1, luminescence. Mitogen-activated protein kinase kinase kinase 5 (Homo sapiens), Q99683; in the data active = inhibition above about 35%
AlphaScreen intf – AlphaScreen signal interference by compounds, dose response, artefact control for ASK1 inhibitor project, biochemical, TruHits beads. shares compounds with ASK1 inh. signal interference counterscreen. 220 compounds, 20% hits. IC50, µM;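 active = IC50 of 10 µM or lower in the counterscreen; inactive = IC50 above 10 µM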;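 also: loss of AlphaScreen light from TruHits beads alone with no ASK1 enzyme present; potency of signal reduction so a low IC50 flags an assay artifact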
Of the large screens only hits and unclear results are named; the others gave an inactive call (follow-up assays come after a bar, where shown). A selection: hits, their analogues and other compounds. The true share with any hit is near 2.4%.

COc1cc(Nc2ncnc3nc(NCCCN4CCCC4=O)[nH]c23)cc(OC)c1OC	none
Nc1nc(-c2ccc(N3CCOCC3)nc2)nc2nc[nH]c12	none
COc1ccc(-c2cccc(C(=O)Nc3ccc(NC(C)=O)cc3)n2)cn1	none
Cc1cnc(-c2ccc(C(=O)N3CCN(C)CC3)cc2)nc1NCc1nc2ccccc2[nH]1	none
NC(=O)c1cc2ccccc2cc1Nc1ccnc(Nc2ccc(N3CCOCC3)cc2)c1	ASK1 inh 36.2 | AlphaScreen intf inactive
Cc1ncn(-c2ccc(Nc3nccc(-c4cc(F)cc(-c5cnoc5)c4)n3)cc2)n1	none
COc1ccc(CCNc2nc(Nc3ccc(N4CCOCC4)cc3)ncc2C)cc1	ASK1 inh 40.4 | AlphaScreen intf inactive
COc1cc2nc(Nc3ccc(N4CCOCC4)cc3)nc(Nc3ccc(N4CCOCC4)cc3)c2cc1OC	ASK1 inh 63.9 | AlphaScreen intf 5.55
CC(=O)c1cccc(-c2nc3ccc(C(=O)NCCOc4ccccc4)cc3s2)c1	none
CCN(CC)C(=O)C1CCCN(c2nc(NCc3nc4ccccc4[nH]3)c3ncn(CCN4CCCC4=O)c3n2)C1 (stereo not given)	none
Nc1cccc(-c2nc(NCCN3CCOCC3)c3[nH]cnc3n2)c1	none
c1cc(-n2cnc3c(Nc4ccc5c(c4)OCO5)nc(N4CCN(Cc5ccc6c(c5)OCO6)CC4)nc32)cs1	ASK1 inh 36.2 | AlphaScreen intf inactive
CC(=O)c1cccc(-c2nc(NCc3ccccc3)c3[nH]cnc3n2)c1	none
Cn1cc(-c2ccc3cnc(Nc4ccc(-n5cnc(N6CCOCC6)n5)cc4)nc3n2)cn1	none
COc1cc2nc(Nc3nc4ccccc4n3C)nc(Nc3ccc(N4CCOCC4)cc3)c2cc1OC	ASK1 inh 67.4 | AlphaScreen intf inactive
CC(C)n1cnc2c(Nc3ccc(N4CCOCC4)cc3)nc(Nc3ccc(-n4ccnc4)cc3)nc21	ULK1 inh 67.3, ASK1 inh 36.0 | AlphaScreen intf inactive
COc1ccc(CCNC(=O)c2cnc(Br)s2)cc1	none
c1cc(-c2ccc3cnc(Nc4ccc(-n5cnc(N6CCOCC6)n5)cc4)nc3c2)ccn1	none
CCN(CC)C(=O)C1CCCN(c2nc(Nc3ccccc3)c3ncn(-c4ccsc4)c3n2)C1 (stereo not given)	none
CC(C)n1cnc2c(NCCO)nc(Nc3cnccn3)nc21	none
Cc1ccc(-c2cccc3cnc(Nc4ccc(-n5cnc(-c6ccccn6)n5)cc4)nc23)cn1	none
c1ccc(CN2CCC(Nc3ccnc(Nc4ccc(N5CCOCC5)cc4)n3)CC2)cc1	ASK1 inh 49.8 | AlphaScreen intf inactive
c1ccc(N2CCN(c3nc(Nc4ccc(N5CCOCC5)cc4)c4ncn(-c5ccsc5)c4n3)CC2)nc1	ASK1 inh 45.3 | AlphaScreen intf inactive
Nc1nc(-c2ccccc2)nc2nc[nH]c12	none
COc1cc2nc(Nc3ccc(-n4ccnc4)cc3)nc(Nc3ccc(N4CCOCC4)cc3)c2cc1OC	none
Cn1cc(-c2ccc3cnc(Nc4ccc(-n5cnc(N6CCOCC6)n5)cc4)nc3c2)cn1	ULK1 inh 56.2, ASK1 inh 47.9 | AlphaScreen intf inactive
CCN(CC)c1nc(NCCc2ccc(OC)cc2)nc(Nc2cccc(N(C)C)c2)n1	none
CC(=O)Nc1ccc(Nc2cc(-c3ccc(N4CCN(C)CC4)cc3)nc(N)n2)cc1	none
CC(=O)c1cccc(-c2cccc(C(=O)NCc3cccnc3)c2)c1	none
c1cc(-n2cnc3c(Nc4ccc(N5CCOCC5)cc4)nc(NCc4ccc5c(c4)OCO5)nc32)cs1	ASK1 inh 40.8 | AlphaScreen intf inactive
FC(F)(F)c1ccc(Nc2nc(NCc3ccccc3)c3[nH]cnc3n2)cc1	none
Nc1nc(NCc2ccc3c(c2)OCO3)cc(Nc2ccc(N3CCOCC3)cc2)n1	none
c1cc(-n2cnc3c(Nc4ccc5c(c4)OCO5)nc(Nc4ccc(N5CCOCC5)cc4)nc32)cs1	ASK1 inh 49.7 | AlphaScreen intf inactive
COc1cc2nc(Nc3nc4ccccc4n3C)nc(Nc3ccc(NC(C)=O)cc3)c2cc1OC	ASK1 inh 72.4 | AlphaScreen intf 9.71
O=C1CCCN1CCCNc1nc(Nc2ccc(Oc3ccccc3)cc2)c2[nH]cnc2n1	none
CCCCC(CC)COC(=O)C(C#N)=C(c1ccccc1)c1ccccc1 (stereo not given)	none (no result: ASK1 inh)
COc1ccc(CCNc2nc(Nc3ccc(N4CCOCC4)cc3)nc3cc(OC)c(OC)cc23)cc1	ASK1 inh 52.8 | AlphaScreen intf 6.78
Cc1c[nH]c2ncnc(-c3ccc(NC(=O)Nc4ccccc4)cc3)c12	ASK1 inh 39.2 | AlphaScreen intf inactive
Cc1ccc(-c2ncn(-c3ccc(Nc4nccc(-c5ccc(Cl)nc5)n4)cc3)n2)cn1	none
Nc1nc(Nc2ccncn2)nc2c1ncn2CCN1CCCC1=O	none
CC(C)N(CCNc1nc(N2CCN(c3ccccn3)CC2)nc2c1ncn2-c1ccsc1)C(C)C	none
O=C1/C(=C\c2cccs2)N2CCC1CC2	none (no result: ASK1 inh)
COc1cc(Nc2cc(-c3ccccc3)ncn2)cc(OC)c1OC	none
